Test results: PubChem BioAssay (Tox21)
Inconclusive results are not listed. The source made the active and inactive calls. Unless noted, calls follow the shape of the dose curve; as a rule, active = well fitted curve in the direction sought with a large enough effect in the repeat runs; inconclusive = weak or mixed curves; inactive = no such curve, though single readings can be large; an effect the other way counts as inactive or inconclusive.

Key:
[1] = qHTS assay to identify small molecule phospholipidosis (PLD) inducers (AID 1259344; active = well fitted curve in the direction sought with a large enough effect; an effect the other way counts as inactive or inconclusive)
Method in brief: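 Phospholipid accumulation was scored by imaging: fixed, Hoechst-counterstained HepG2 cells stained with LipidTOX Red after 24 h compound exposure at 37 C. Read-outs were pit count and pit intensity per well or per cell, with amiodarone and DMSO controls.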

[2] = qHTS assay to identify small molecule HDAC inhibitors (AID 1259364);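 also: wild-type HCT-116 cells with endogenous class I/II HDAC activity; top concentration of the series differs between compounds; nearly all actives have a fitted effect of over 45% in size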
Method in brief: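 After a 2 hr compound incubation (37C, 5% CO2), HCT-116 cells seeded at 1,500/well the day before received HDAC-Glo reagent; signal read as luminescence after 30 min at room temperature.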

[3] = qHTS assay to identify small molecule agonists of the sonic hedgehog signaling (Shh) pathway - cell viability counter screen (AID 1259366); also: nearly all actives have a fitted effect of over 50% in size; also: potency is read from the fitted curve at half-maximal effect
Method in brief: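 Fluorescence from CellTiter-Fluor reports live cells in this counter screen. NIH/3T3-derived Gli1-Luc reporter cells receive test compounds for 24hr at 37C; reagent goes in at 23hr.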

[4] = qHTS assay to identify small molecule antagonists of the sonic hedgehog signaling (Shh) pathway - cell viability counter screen (AID 1259367); also: nearly all actives have a fitted effect of over 55% in size; also: potency is read from the fitted curve at half-maximal effect
Method in brief: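 Viability was read by CellTiter-Fluor fluorescence in the same wells, reagent added 23 hr into compound treatment and incubated 1 hr at 37C. The 3T3 Gli1-Luc reporter cells (2,000/well) received conditioned medium after compound and ran 24 hr.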

[5] = qHTS assay to identify small molecule antagonists of the sonic hedgehog signaling (Shh) pathway (AID 1259369; calls by dose curve; also: nearly all actives have a fitted effect of over 45% in size; also: potency is read from the fitted curve at half-maximal effect)
Method in brief: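 Gli1 transcriptional reporter (firefly Luc) in NIH/3T3 background, conditioned-medium activated. 24hr exposure, luminescence endpoint.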

[6] = qHTS assay to identify small molecule HDAC inhibitors - cell viability counter screen (AID 1259365); also: series mostly up to about 92 µM; nearly all actives have a fitted effect of over 50% in size
Method in brief: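 To flag cytotoxic hits, 1,500 wild-type HCT-116 cells per well, plated the day before, receive test compounds for 2hr at 37 C before CellTiter-Glo reagent and a luminescence read.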

[7] = qHTS assay to identify small molecule agonists of the sonic hedgehog signaling (Shh) pathway (AID 1259368; calls by dose curve;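 also: NIH/3T3-derived 3T3Gli1-Luc cells carrying a stable Gli1-driven firefly luciferase reporter; series mostly up to about 92 µM; nearly all actives have a fitted effect of over 15% in size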)
Method in brief: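 Stable NIH/3T3 Gli1-Luc reporter clone; 24 hr cpd exposure after a 4 hr settling period; luminescence endpoint.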

[8] = molecular target: Estrogen receptor beta (Homo sapiens) (UniProt Q92731); experiment: qHTS assay to identify small molecule agonists of the estrogen receptor beta (ER-beta) signaling pathway (AID 1259377; active = well fitted activation curve with a large enough effect in the signal ratio in the repeat runs, not every such curve was filed as active; the % refers to the signal ratio)
Chain of Estrogen receptor beta (Homo sapiens) (Q92731 whole entry, looked up): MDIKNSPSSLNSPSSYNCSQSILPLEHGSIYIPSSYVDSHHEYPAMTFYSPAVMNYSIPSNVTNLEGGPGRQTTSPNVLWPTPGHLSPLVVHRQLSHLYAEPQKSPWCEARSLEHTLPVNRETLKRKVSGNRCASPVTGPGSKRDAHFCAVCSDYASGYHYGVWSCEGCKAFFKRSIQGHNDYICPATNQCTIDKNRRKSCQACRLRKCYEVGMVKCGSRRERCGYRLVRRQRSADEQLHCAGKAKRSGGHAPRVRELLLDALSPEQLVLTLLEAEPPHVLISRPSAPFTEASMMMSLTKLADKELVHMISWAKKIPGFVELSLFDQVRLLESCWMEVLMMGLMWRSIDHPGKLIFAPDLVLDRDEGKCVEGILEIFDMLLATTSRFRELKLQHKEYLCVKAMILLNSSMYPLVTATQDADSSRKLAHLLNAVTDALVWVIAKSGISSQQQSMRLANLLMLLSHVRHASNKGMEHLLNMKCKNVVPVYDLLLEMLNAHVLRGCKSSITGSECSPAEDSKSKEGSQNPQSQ
Method in brief: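 Screening used GripTite ER-beta-UAS-bla cells held in 2% charcoal-stripped FBS medium. After overnight (16 hr) compound incubation at 37C, beta-lactamase activity was detected with a FRET substrate by fluorescence.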

[9] = molecular target: Estrogen receptor beta (Homo sapiens) (UniProt Q92731); experiment: qHTS assay to identify small molecule antagonists of the estrogen receptor beta (ER-beta) signaling pathway (AID 1259378; active = well fitted inhibition curve with a large enough effect in the signal ratio in the repeat runs, not every such curve was filed as active; the % refers to the signal ratio)
Method in brief: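 Antagonist mode: compounds added to beta-lactamase reporter HEK293T ER-beta-UAS cells stimulated with E2 (1nM final), 16 hr at 37C. LiveBLAzer B/G FRET substrate, 2 hours room temperature, fluorescence read-out.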

Measured: Potency

Nc1ccc(N)c([N+](=O)[O-])c1
inactive: [1] | [2]
active: [3] 27.3 µM | [4] 21.7 µM | [5] 8.63 µM

COc1cc2c(c(OC)c1OC)-c1c(cc3c(c1OC)OCO3)C[C@@H](C)[C@](C)(O)C2
inactive: [1]

O=C1CCCCCCCCCCCCCC1
not listed: [1]
inactive: all other assays above

CC/C(=C(/CC)c1ccc(OP(=O)(O)O)cc1)c1ccc(OP(=O)(O)O)cc1
inactive: [1]

CCOC(=O)Cc1ccc(-c2ccccc2)cc1
inactive: [1]

NCc1ccco1
not listed: [1]
inactive: all other assays above

C/C(=C\c1ccc(C(=O)O)cc1)c1ccc2c(c1)C(C)(C)CCC2(C)C
not listed: [1] | [9]
inactive: all other assays above

C=CC[N+]1([C@H]2C[C@H]3[C@@H]4CC[C@H]5C[C@H](O)[C@@H](N6CCOCC6)C[C@]5(C)[C@H]4CC[C@]3(C)[C@H]2OC(C)=O)CCCC1
inactive: [1]

CC1=C(/C=C/C(C)=C/C=C/C(C)=C\C(=O)O)C(C)(C)CCC1
inactive: [2] | [6] | [3] | [4]

COc1cc(/C=C/C(=O)CC(=O)/C=C/c2ccc(O)c(OC)c2)ccc1O
active: [3] 30.8 µM | [4] 24.5 µM | [5] 8.69 µM
inactive: [1] | [2]

C=Cc1ccncc1
not listed: [1] | [8] | [9]
inactive: all other assays above

CC(CC(C)(C)C)CC(C)(C)CC(C)(C)C (stereo not given)
not listed: [1]
inactive: all other assays above
